This is an account of results in the OligoGym collection.

Test in all cases: pooled miR-30 sensor sort-seq; sequence = guide strand
Common to all, as to conditions: shRNA

For test [1], the target named is SUN1.
Test [2] deals with SULT6B1.
Test [3] addresses SYT2.
For test [4], the target named is SYTL1.
Test [5] concerns the target SYTL4.
Test [6] deals with TAAR8.
Test [7] concerns the target TAS1R2.
In test [8] the target is TC2N.
In test [9] the target is TCTN3.
Test [10] has as its target TEAD3.
Test [11] concerns the target TFEB.
Test [12] deals with TFAP4.
The target in test [13] is TFPI2.
Further: reference of the scale not given here.

Consider TTTGTTTGTGCTTCTGCGCTGT, for which, in test [1], the sensor-assay potency score (higher = more potent) came out at 0.665. Sequence TACTGCTGTATCTTTAGGGTTT displayed a sensor-assay potency score (higher = more potent) in test [2] of -0.446. In the case of TTTCTGAATCTGCTCGAAGGGG, the sensor-assay potency score (higher = more potent) in test [3] was -0.751.

TCGCACAACCCTTGTACGCTGG gave a sensor-assay potency score (higher = more potent) in test [4] of -0.836. With TTGACATAAGGGTCTGAGGTGC, the sensor-assay potency score (higher = more potent) in test [3] was -0.653. With TTCAACTCTATTTCCTTGGCGC, the sensor-assay potency score (higher = more potent) in [5] was 0.409. Regarding TATCTCATTGAATAACTTCTCC, the sensor-assay potency score (higher = more potent) in test [3] is -0.214.

In test [4], TTCCTGCGCATAGACGCTCGGA registered a sensor-assay potency score (higher = more potent) of -0.515. Take TAGACGCTCGGACAAGGTCAGA: in test [4], the sensor-assay potency score (higher = more potent) is -1.39.

In test [5], TTTGGGAGCAGACATCTTCTTC yielded a sensor-assay potency score (higher = more potent) of -0.722. On to TTTCACAGCAGCCTCAGCCTCC, for which the sensor-assay potency score (higher = more potent) in test [4] was -0.778. Still for that read-out and setting: the value for TTATCCGGGAGGAGGTAGCTTT was -1.36; that for TTCTCTTTCACAGCAGCCTCAG was -1.16. TTCTGAATCTGCTCGAAGGGGA came in with a sensor-assay potency score (higher = more potent) in test [3] of 0.015. Still for that read-out and setting: in the case of TATTTCTTCTTCTTGTCAGGAA it was 0.447. Turning to TCAATTAATATATCAACTGTAT, the sensor-assay potency score (higher = more potent) in test [6] was -0.769. Consider TAGTGGATTAACAGTGTCCCGC, for which the sensor-assay potency score (higher = more potent) in test [5] is -0.966. In the case of TTCACCGCCGTCTTGCGCTTGC, the sensor-assay potency score (higher = more potent) in test [4] is -0.681. On to TTGGCCAGCATGTCGGACCAGT, for which the sensor-assay potency score (higher = more potent) in test [3] was -0.931. As for AACACTGAGAATCAAATCCTTT, the sensor-assay potency score (higher = more potent) in [5] was -1.16. With TTGAACACAGGGCTGAGGCTGC, the sensor-assay potency score (higher = more potent) in test [4] was determined as 0.21.

In test [3], TTGAATAACTTCTCCTTCAGTT displayed a sensor-assay potency score (higher = more potent) of 0.105. The same measure, in the same setting: in the case of TCTCATTGAATAACTTCTCCTT it was -0.0548. In the case of TTCTTCACCGCCGTCTTGCGCT, in [4], the sensor-assay potency score (higher = more potent) is -1.02.

Regarding TACCTGGACTTTCTGAATCTGC, in [3], the sensor-assay potency score (higher = more potent) was -0.968. TTGTACGTAAGTGTCCAGGGAT showed a sensor-assay potency score (higher = more potent) in [4] of 0.203. As to TAATATATCAACTGTATACGGT, the sensor-assay potency score (higher = more potent) in test [6] is -0.194. In test [5], TTCATGTACCACATCTTCTGGG had a sensor-assay potency score (higher = more potent) of 0.0201.

TTAGTGTACTCTGAAGGCCTGA displayed a sensor-assay potency score (higher = more potent) in test [5] of -0.464. The sequence TTTATCTCATTGAATAACTTCT gave a sensor-assay potency score (higher = more potent) in test [3] of -0.172. With TGAGGTCCAACAGTCCTTCAGT, in test [4], the sensor-assay potency score (higher = more potent) was -0.459. For the sequence TTCTTTAGTCGCCTAATCCTTT, the sensor-assay potency score (higher = more potent) in test [5] is -1.13. On the same count and under the same terms, the value for TCATGTACCACATCTTCTGGGC was 0.653; that for TTTCATGTACCACATCTTCTGG was -0.423; that for TAATCCTTTTCTCATCTGCTTT was -1.12.

TTTCTTCAACTCTATTTCCTTG: the sensor-assay potency score (higher = more potent) in test [5] is -0.969. In test [4], TTGACGTAGGGGTCCGAGCGGC came in with a sensor-assay potency score (higher = more potent) of -0.281. For TTTGGCAAACATGTCCTCCTGA, the sensor-assay potency score (higher = more potent) in test [3] stood at 0.92. On the same count and under the same terms, the value for TTTGGTCTCATATTTCTTCTTC was 0.677. In test [6], TAGCCTTTAAAACATCTCCACT returned a sensor-assay potency score (higher = more potent) of -0.818.

With TTATCCAGAGAGTCTCTCCTGG, in test [5], the sensor-assay potency score (higher = more potent) is -0.0866.

In [6], TTTAGCTATAAGAAAAATCTTA registered a sensor-assay potency score (higher = more potent) of -0.583. On the same count and under the same terms, in the case of TAATAAGCACTCCAACAGCAAA it was -1.57. As to TTGCAGGTATAGCTCTGGCTGG, the sensor-assay potency score (higher = more potent) in test [7] is -1.05.

TTGAAGAAGAACTACTGGGTAC registered a sensor-assay potency score (higher = more potent) in test [8] of -0.298. In turn, TTGGTCTCTATCTCATAGGTGA had a sensor-assay potency score (higher = more potent) in test [9] of -0.211. On the same count and under the same terms, in the case of TATATCATCAGTCAGAGCCAAG it was -1.46.

Regarding TTTGCCAAAGGAGCACACCTTG, the sensor-assay potency score (higher = more potent) in [10] was -1.16. The same measure, in the same setting: in the case of TTTCTCGTCCGAGTCTTCCCCG it was -0.491. In test [11], TAGCGTGTTGGGCATCTGCATT registered a sensor-assay potency score (higher = more potent) of -1.17. The same measure, in the same setting: the value for TTGATGTTGAACCTTCGTCTCC was -0.765.

TCGTCCTCCCAGATGTCCGGGG came in with a sensor-assay potency score (higher = more potent) in test [12] of -0.989. In test [13], TTTATATCTTATGCATTGCAAG came in with a sensor-assay potency score (higher = more potent) of -1.47. Turning to TTGGCAAGGCTACAGAGCCCTC, the sensor-assay potency score (higher = more potent) in [12] was -1.54. The same measure, in the same setting: in the case of TTCTCTCCGTCTGTGTGGGGGA it was -0.652. TCATTGATGTTGAACCTTCGTC yielded a sensor-assay potency score (higher = more potent) in test [11] of -0.00793. On to TCATCTTTTGGACTGTAGCAAA, for which the sensor-assay potency score (higher = more potent) in test [13] was -1.13.

For the sequence AATCACCTTGAGCTTTTCCGGG, in test [12], the sensor-assay potency score (higher = more potent) was -1.02. Same read-out and setting: in the case of TTGAGGGACTGGAATCCCGCGT it was -0.113; in that of TTCCCGCTCCAGCTTCTCCTGG, -1.47.
